# Laboratory results as given in PMC13494018.
# Values without a mark were called inactive. How the calls were made is not given here.
# B1: design_486_d4f32670-1303-4d79-8413-1b14cb3eff50_2076_dldesign_0_cycle1_af2pred (protein)
# chain: AALVGEAMVLLAEVAAAGPPEVRAKASAAIAALAAGDLETALKLAKEAAELLKKAGKEYEPAAKKAEEAAKLLKEAAAAAA
# B2: design_487_778f5c6d-c470-43b8-8f82-464af6177e08_310_dldesign_0_cycle1_af2pred (protein)
# chain: AAVLSPEQAGGTFRALATSIRLAAEAGDLDSAEALAAAGLQLAENQPAVAPLVNKAKEEAAKLTPKEAALKLADAFEQAGDALLA
# B3: design_487_778f5c6d-c470-43b8-8f82-464af6177e08_1159_dldesign_0_cycle1_af2pred (protein)
# chain: DTAAALAAAAAAAAALAKADPALAPAALAITQANLAAILDLAEETKAANPEVPAAVGETFNTAITTASTAYATALKLAQ
# B4: design_487_778f5c6d-c470-43b8-8f82-464af6177e08_1105_dldesign_0_cycle1_af2pred (protein)
# chain: AAQLALARATLIAAADSLERLAAQAGPAYAPVAAEAAALRAAAEAGTLTADEANAALGRLLDQMEAISAEIR
# B5: design_487_778f5c6d-c470-43b8-8f82-464af6177e08_816_dldesign_0_cycle1_af2pred (protein)
# chain: GSMEELAKLRAEAEEKLAAAQAVVERPAETVTLEELNAALAQAVEAARLFQEVGDRELLAEAFRVAATLAARAVEVAA
# B6: design_486_d4f32670-1303-4d79-8413-1b14cb3eff50_1679_dldesign_0_cycle1_af2pred (protein)
# chain: AAAAKAKVQAAAAKALAEAKKTAAEAKTLTPEEATALLQATAADAIRQAAEYGKLDPEVAGSALVEVVKLLAEARRAVAA
# B7: design_486_d4f32670-1303-4d79-8413-1b14cb3eff50_2359_dldesign_0_cycle1_af2pred (protein)
# chain: DAAKEFAENYEKAAEYVSQIYAKDPAAGEEMQKVLTAKTAEASKLAIAGDLAGAAKVMKEALEIAKKKLEEL
# B8: design_487_778f5c6d-c470-43b8-8f82-464af6177e08_509_dldesign_0_cycle1_af2pred (protein)
# chain: GEAFSKEALEKGKEAAKKAEESTDPEAKTLYIKAASNYYGAAALALSPESAPLAKERAAKGDEYRAKADAL
# B9: design_486_d4f32670-1303-4d79-8413-1b14cb3eff50_2004_dldesign_0_cycle1_af2pred (protein)
# chain: KKAEILAAGNALVVELLAEAEKAAKAAKAAGDPEAANQALVEAAKGAAKIHALMVKGAPVEELKKEAEAAKKKIKALAE
# B10: design_487_778f5c6d-c470-43b8-8f82-464af6177e08_100_dldesign_0_cycle1_af2pred (protein)
# chain: MDKEQVYETAAKMLEEGAELVKAGEETKPAGLAKAKAAALLVLGVDPEVGEKVLKLVEEAEKADQEKAAKLIEEAAKLVKE
# B11: design_486_d4f32670-1303-4d79-8413-1b14cb3eff50_2179_dldesign_0_cycle1_af2pred (protein)
# chain: AQEANDLLAETLETLREGQAAAKELGDEEARLKLVELANKSMTLASQAVAAGGDQELLDKAKEYHAELKKLAKEVKEKA
# B12: design_487_778f5c6d-c470-43b8-8f82-464af6177e08_501_dldesign_0_cycle1_af2pred (protein)
# chain: MDRAVEIAVASLKHAVKQAIAAAEKIDPELAKKVEEEGKKKIEEAAASDSATAVEIAIEALKKLSELSKKARA
# B13: design_487_778f5c6d-c470-43b8-8f82-464af6177e08_1099_dldesign_0_cycle1_af2pred (protein)
# chain: AAEEVAKKFAKAVLRIALKQIDENAADPELVKKIADNAVKLLNSLSDGAAVAKAEAEKIKAHAEATIAKAKAAKA
# B14: design_487_778f5c6d-c470-43b8-8f82-464af6177e08_749_dldesign_0_cycle1_af2pred (protein)
# chain: GAEEALLAEARALLARAQGLLIEAAKQLKTDPAAAIKLAEEAKKLAEKAKELAKKLGRRGPGLQAMADAVIDSAKALKAQAEAAL
# B15: design_487_778f5c6d-c470-43b8-8f82-464af6177e08_1129_dldesign_0_cycle1_af2pred (protein)
# chain: AEELRERMKKSADGAIEVINDLTAYGIAHPEHAALARAALTGLGTNMIAAAAANPVSKELAEKLAAALTAATAAIDAA
# B16: design_487_778f5c6d-c470-43b8-8f82-464af6177e08_1130_dldesign_0_cycle1_af2pred (protein)
# chain: MTTEETARQQRENVEQVGRVAGLPEQAAELARAMEERAIREGLSNEEIIAEASRLSAQINRQALAAAQAA
# B17: design_487_778f5c6d-c470-43b8-8f82-464af6177e08_1277_dldesign_0_cycle1_af2pred (protein)
# chain: EKEEAKKKAEELLKEIKKLAKEAAASDAETANKYLAKAVETAKELYELAKKIGEEGKELAKEANAALAAAAKAAMDKVQ
# B18: design_487_778f5c6d-c470-43b8-8f82-464af6177e08_1035_dldesign_0_cycle1_af2pred (protein)
# chain: VEEIVERVNAALARATRAALAGGPEAAARTAELMRRAAEAVRLAREDPEAGKKIADEVEAEVDALLAAVA
# B19: design_487_778f5c6d-c470-43b8-8f82-464af6177e08_560_dldesign_0_cycle1_af2pred (protein)
# chain: GAAKLAQGALNMAKAQLAYLEKALAAGAADPANAAAYKAKAKEALEQLKTFATAATLVDPAAAPEGDAILKEAEAKYKALSAAIAAA
# B20: design_486_d4f32670-1303-4d79-8413-1b14cb3eff50_1967_dldesign_0_cycle1_af2pred (protein)
# chain: DAEVEKLQAQIRTAGLILMASSSPEKAEEALKRTKEAVELAKKNPEEGLKLAEEIAEEAKKVGTPEQAAVIDSVFK
# B21: design_486_d4f32670-1303-4d79-8413-1b14cb3eff50_1885_dldesign_0_cycle1_af2pred (protein)
# chain: MEEAGEIVERAEEVYKRAKEAAEENAKRNPEKKEEIKKLYEEAVALIQKSLALASQGALEGNQELLKEAKKKLEEAEKVAKEIEKL
# B22: design_487_778f5c6d-c470-43b8-8f82-464af6177e08_452_dldesign_0_cycle1_af2pred (protein)
# chain: EEERIQRIAEQVEELIKTAEEALATGTAAGKQAAKQLALAAATVLSSVDPELGAKVKEVAKTGTAEEAIKAAKEALEEIKKK
# B23: design_487_778f5c6d-c470-43b8-8f82-464af6177e08_920_dldesign_0_cycle1_af2pred (protein)
# chain: ESVREAARKVKELAEALAAQAKAAGDEEAAKLAEEAAKLAEEAEKKAEEDPEEAKRLIVEALRLLNRAFALLVAAS
# B24: design_487_778f5c6d-c470-43b8-8f82-464af6177e08_89_dldesign_0_cycle1_af2pred (protein)
# chain: SEAEKEAEKAEKLVEELRANPKVPLEKAKELAKAIQELAKLDPEKGAEMASKAVAVILEKGKEIPGETINAILTGVSKAHAIINA
# B25: design_487_778f5c6d-c470-43b8-8f82-464af6177e08_420_dldesign_0_cycle1_af2pred (protein)
# chain: AEEKIKEANRLFQEGARKMVQGLQLAAQGKKEEAEKELTEAIELFTKASKLAKEAGDERLAESAEKAAKEAKAQLAAVKAA
# B26: design_487_778f5c6d-c470-43b8-8f82-464af6177e08_421_dldesign_0_cycle1_af2pred (protein)
# chain: SDAKLAVEAARSAAIAAIELAKQGAWQGAELARQNMKKAAEKALKLGAADPSVKEEVEKEVNAIVKETDAALAAEKAAR
# B27: design_487_778f5c6d-c470-43b8-8f82-464af6177e08_1334_dldesign_0_cycle1_af2pred (protein)
# chain: AGGYAVLAQNTLARARALAAQGPAALPEIEAQARILQQVAEAAAQAGDAEGAATAAANAEQARALAEEARRA
# B28: design_487_778f5c6d-c470-43b8-8f82-464af6177e08_1075_dldesign_0_cycle1_af2pred (protein)
# chain: AAAEEAKKLVKEAKALLKAAEATGNLALAQAALEKALEAIALGAEVNKERPLPVAVEAVRLAGRAYALVRQLTA
# B29: design_486_d4f32670-1303-4d79-8413-1b14cb3eff50_2148_dldesign_0_cycle1_af2pred (protein)
# chain: GSAAYEFAKEAIERALKAAEELKKLDPEEGKKLIEKVEKLKKELEANKDNAQKAARIAIEALQIEQEAQQKIAALKAA
# B30: design_486_d4f32670-1303-4d79-8413-1b14cb3eff50_1718_dldesign_0_cycle1_af2pred (protein)
# chain: MSAGEIALANTRAVAKQLIAAGKELGTEEEARKKAEEAIAKVEELAKKGPAGAAEAMKITVEMMKELDKVSKAVEEAE
# B31: design_487_778f5c6d-c470-43b8-8f82-464af6177e08_901_dldesign_0_cycle1_af2pred (protein)
# chain: DELEKKIKEELEKAKEYLKKGKELFEAGKYKEAAAEFEKAIEYASKAMELAAEAGPKYNKYGVEASKVANEAYKLRQQALAK
# B32: design_487_778f5c6d-c470-43b8-8f82-464af6177e08_613_dldesign_0_cycle1_af2pred (protein)
# chain: EEAEKERARAIIEKASAKLDALAAEAEERDPALGAQARALRDSLAATAQTYIETGSPTGRAGLNSLAAFLA
# B33: design_487_778f5c6d-c470-43b8-8f82-464af6177e08_620_dldesign_0_cycle1_af2pred (protein)
# chain: GAKSKALQKLFQQANELHKLAIAAKKPEAKKIYNEAAGTALDFAEKAQAGGDEEAEKLAKEAEKIAKEAKEKALAIE
# B34: design_487_778f5c6d-c470-43b8-8f82-464af6177e08_1347_dldesign_0_cycle1_af2pred (protein)
# chain: AAEAETQAALAQLQATMHELMRIAAQALALGDAELAQEALEAVVKGQEGLADPSIVKATAEEVSAARERLRARVEALRAA
# B35: design_487_778f5c6d-c470-43b8-8f82-464af6177e08_1117_dldesign_0_cycle1_af2pred (protein)
# chain: MNVEEAKAQIEALMNRARGYFMRGAALAGTPEGAALNAKGAALLAEAEALAKEAGPEAQKVFAELKAKMDAAVNAVAN
# B36: design_486_d4f32670-1303-4d79-8413-1b14cb3eff50_1678_dldesign_0_cycle1_af2pred (protein)
# chain: AAMEEKEQRIINAAKANLELAKIALEGAPHNPELALKVLEALARRAKELAEEAKKLGLEEAEKAAKEAAEEIKKYAKEAQALL
# B37: design_487_778f5c6d-c470-43b8-8f82-464af6177e08_256_dldesign_0_cycle1_af2pred (protein)
# chain: GEALEKAKEYEKEANEAAAKGKATTPAEGALYFLKAAALYAKAAEEYKKAGDEKNAKEAEAKAKEATANMIALSKQAIAA
# B38: design_487_778f5c6d-c470-43b8-8f82-464af6177e08_978_dldesign_0_cycle1_af2pred (protein)
# chain: KSPTEQVAEYAAKVRAKAPKGEEIARLLFSYNAAYQADPAKGKEKEKELKALAKENPEAKEYVEAAVAAVKA
# B39: design_487_778f5c6d-c470-43b8-8f82-464af6177e08_718_dldesign_0_cycle1_af2pred (protein)
# chain: MKKEEAIRALAAAAARAAKLAVDPRTAAVANKALEVVVSAMEEVEASEDEEEAVEIAEKALAEADKLLAEAAKAA
# Target: CD276, Q5ZPR3
# Sequence (Q5ZPR3 whole entry): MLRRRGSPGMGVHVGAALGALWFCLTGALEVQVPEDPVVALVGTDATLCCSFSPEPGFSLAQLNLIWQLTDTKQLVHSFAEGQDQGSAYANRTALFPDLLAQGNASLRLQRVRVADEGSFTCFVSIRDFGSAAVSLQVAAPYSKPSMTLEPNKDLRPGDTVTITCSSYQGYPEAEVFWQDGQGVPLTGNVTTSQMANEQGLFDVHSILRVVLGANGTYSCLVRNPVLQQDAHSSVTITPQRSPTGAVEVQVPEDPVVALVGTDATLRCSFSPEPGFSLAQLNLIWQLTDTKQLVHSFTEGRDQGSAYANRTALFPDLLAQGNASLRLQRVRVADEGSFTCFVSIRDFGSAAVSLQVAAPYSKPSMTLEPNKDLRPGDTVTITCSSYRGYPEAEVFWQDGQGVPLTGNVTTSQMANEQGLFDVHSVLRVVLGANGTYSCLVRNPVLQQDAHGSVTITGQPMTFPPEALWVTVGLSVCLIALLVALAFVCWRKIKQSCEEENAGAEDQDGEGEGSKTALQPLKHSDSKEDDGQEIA
row,Binder,binding in a display sort
1,B1,not found
2,B2,not found
3,B3,not found
4,B4,not found
5,B5,not found
6,B6,not found
7,B7,not found
8,B8,not found
9,B9,not found
10,B10,not found
11,B11,not found
12,B12,not found
13,B13,not found
14,B14,not found
15,B15,not found
16,B16,not found
17,B17,not found
18,B18,not found
19,B19,not found
20,B20,not found

row,Binder,binding in a display sort
1,B21,not found
2,B22,not found
3,B23,not found
4,B24,not found
5,B25,not found
6,B26,not found
7,B27,not found
8,B28,not found
9,B29,not found
10,B30,not found
11,B31,not found
12,B32,not found
13,B33,not found
14,B34,not found
15,B35,not found
16,B36,not found
17,B37,not found
18,B38,not found
19,B39,not found
